Compound activity: PubChem BioAssay, National Center for Advancing Translational Sciences (NCATS)
HEK293 cAMP ctrl: parental HEK293 cAMP activation (counter-screen); parental HEK293 CNG cAMP sensor, membrane potential fluorescence; Potency, µM (doses to about 57.1 µM), inactives show top-dose activation, most hits filed as activators; 73,000 tested, 2.5% active; further: potency means the concentration at half of the fitted maximal effect; % of control where 0% means no effect; nearly all actives have a fitted effect of over 55% in size
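Parental HEK 293 cells stably expressing a modified CNG channel (no TSHR) report cAMP rise as membrane depolarization. Membrane potential dye with 100 uM RO 20-1724 was loaded for 60 min at room temperature, then compound added for 30 min; fluorescence read at 590 nm.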
Hsp90 Hop PPI: changes Hsp90-Hop TPR2A binding signal, up or down; AlphaScreen TPR2A-His6 binding biotin-Hsp90 C-terminal peptide; Potency, µM (doses to about 57 µM), for the others: top-dose activity change, negative = inhibition; 71,000 tested, 0.44% active; AID 595; active means well fitted curve in either direction with a large enough effect; inconclusive means small, poorly fitted or top-dose-only effect, or another doubt; further: potency means the concentration at half of the fitted maximal effect; on the % scale 0 is the no-effect control and ±100 the full control effect
BRCT inh green: inhibitors of human BRCA1 BRCT-phosphoprotein interaction (green fluorophore) | P38398 | BRCA1 BRCT-phosphopeptide binding, green fluorescence polarization | Potency, µM (top dose mostly 76.9 µM), inactives show at the highest dose activity change, negative = inhibition, actives largely listed as inhibitors | 75,000 tested, 0.05% active | AID 875;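 further: potency means the concentration at half of the fitted maximal effect; plate controls were peptide without protein for full effect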
Target sequence (P38398 whole entry, looked up): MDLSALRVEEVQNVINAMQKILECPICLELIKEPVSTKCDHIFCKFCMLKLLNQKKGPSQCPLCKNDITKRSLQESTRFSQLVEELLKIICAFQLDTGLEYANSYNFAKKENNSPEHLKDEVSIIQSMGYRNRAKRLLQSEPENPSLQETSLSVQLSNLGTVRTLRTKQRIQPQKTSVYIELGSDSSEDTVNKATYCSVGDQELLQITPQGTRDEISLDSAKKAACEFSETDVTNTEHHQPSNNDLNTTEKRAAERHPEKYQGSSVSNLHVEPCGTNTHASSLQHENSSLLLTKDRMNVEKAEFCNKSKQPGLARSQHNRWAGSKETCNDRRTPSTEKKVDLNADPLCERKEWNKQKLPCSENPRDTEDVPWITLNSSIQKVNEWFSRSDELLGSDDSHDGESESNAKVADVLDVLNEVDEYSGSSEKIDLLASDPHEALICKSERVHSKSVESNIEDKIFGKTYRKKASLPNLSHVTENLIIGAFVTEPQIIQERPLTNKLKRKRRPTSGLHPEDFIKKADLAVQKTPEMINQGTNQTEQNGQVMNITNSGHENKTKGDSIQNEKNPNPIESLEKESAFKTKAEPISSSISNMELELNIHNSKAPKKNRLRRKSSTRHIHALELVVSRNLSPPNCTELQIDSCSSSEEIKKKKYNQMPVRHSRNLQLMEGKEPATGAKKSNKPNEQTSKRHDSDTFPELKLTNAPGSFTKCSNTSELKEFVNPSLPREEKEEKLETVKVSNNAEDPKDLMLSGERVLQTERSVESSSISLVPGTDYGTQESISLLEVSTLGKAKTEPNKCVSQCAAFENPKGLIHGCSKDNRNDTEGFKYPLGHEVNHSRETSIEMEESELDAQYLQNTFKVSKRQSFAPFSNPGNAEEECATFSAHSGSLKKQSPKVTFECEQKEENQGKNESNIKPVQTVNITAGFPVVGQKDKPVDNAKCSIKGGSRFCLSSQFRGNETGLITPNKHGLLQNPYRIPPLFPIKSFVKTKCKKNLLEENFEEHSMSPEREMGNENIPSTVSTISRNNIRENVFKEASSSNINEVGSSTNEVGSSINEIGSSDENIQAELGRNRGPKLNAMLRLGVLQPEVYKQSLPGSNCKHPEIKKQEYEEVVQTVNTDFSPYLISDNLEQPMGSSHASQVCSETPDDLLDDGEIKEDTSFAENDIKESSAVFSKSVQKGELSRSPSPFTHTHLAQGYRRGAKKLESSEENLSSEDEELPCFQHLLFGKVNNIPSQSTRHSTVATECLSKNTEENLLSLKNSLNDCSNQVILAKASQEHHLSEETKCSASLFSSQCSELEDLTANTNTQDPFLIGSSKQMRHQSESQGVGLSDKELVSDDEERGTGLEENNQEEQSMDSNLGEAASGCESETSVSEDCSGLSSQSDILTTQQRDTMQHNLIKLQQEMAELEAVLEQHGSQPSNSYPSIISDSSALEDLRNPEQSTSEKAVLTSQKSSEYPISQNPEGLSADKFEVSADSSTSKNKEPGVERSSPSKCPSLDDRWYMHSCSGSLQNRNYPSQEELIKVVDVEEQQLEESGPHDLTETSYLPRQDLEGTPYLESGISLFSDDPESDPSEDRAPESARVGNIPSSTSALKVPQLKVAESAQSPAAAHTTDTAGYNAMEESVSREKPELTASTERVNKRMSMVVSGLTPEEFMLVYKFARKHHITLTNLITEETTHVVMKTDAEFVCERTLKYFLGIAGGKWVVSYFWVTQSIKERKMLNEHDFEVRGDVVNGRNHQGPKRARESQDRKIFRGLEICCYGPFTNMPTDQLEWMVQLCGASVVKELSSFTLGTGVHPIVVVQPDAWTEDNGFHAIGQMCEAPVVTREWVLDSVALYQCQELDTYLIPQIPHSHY
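Compounds were incubated for 12 min at room temperature with a complex of 100 nM fluorescein-tagged pBACH1 decapeptide and 250 nM His-tagged BRCT protein. Buffer was phosphate pH 7.3 with EDTA, DTT and Tween 20. Disruption of binding lowers the polarization signal.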
YjeE inh: inhibitors of E. coli YjeE (TsaE); P0AF67; 71,000 tested, 0.05% active; Potency, µM; purified YjeE enzyme, qHTS inhibition assay
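Fluorescence polarization of a BODIPY Texas Red–ADP probe (2 uM) bound to purified YjeE (10 uM) was read after 15 min room-temperature incubation with compounds. Loss of polarization marks inhibitors; ADP serves as titrated control.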
TSHR agonist: agonists of human thyroid stimulating hormone receptor; HEK293-CNG-TSHR cells (CNG channel as cAMP sensor), membrane potential dye, cAMP; P16473; Potency, µM (top dose mostly 57.1 µM), without a hit: at the top dose activation, usual class: activators; 73,000 tested, 0.48% active; active means well fitted activation curve with a large enough effect in the main read-out, with a control signal flat, not every such curve was filed as active; inconclusive means small, poorly fitted or top-dose-only effect, or a change in a side signal; inactive means no such curve, though single readings can be large or run the other way; % of control where 0% means no effect;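 further: the control signal comes from parental cells without the receptor; potency means the concentration at half of the fitted maximal effect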
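cAMP rise detected as CNG-channel membrane depolarization by fluorescent dye (emission 590 nm), 30 min after compound, following 60 min dye loading containing 100 uM RO 20-1724 at room temperature. Cells: TSHR/CNG HEK 293, with parental CNG HEK 293 as control.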
BRCT inh red: inhibitors of human BRCA1 BRCT-phosphoprotein interaction (red fluorophore); P38398; 75,000 tested, 0.03% active; Potency, µM (highest dose often 76.9 µM), for the others: at the top dose activity change, negative = inhibition, usual class: inhibitors; BRCT-phosphopeptide binding, red fluorescence polarization; further: on the % scale 0 is the no-effect control and ±100 the full control effect
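Rhodamine-labelled pBACH1 10-mer (100 nM) bound to BRCT domain (100 nM) at pH 7.3; compounds incubated 12 min room temperature, polarization read. Free peptide defines full inhibition; unlabelled decapeptide titrated as control.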
Active calls of the source: *; i = inactive; ? = inconclusive; . = not tested or not shown; [ ] = dose if it differs, or a comment. Rows were chosen to be rich in hits. Some 3.3% of all compounds tested hit in one or more screens of this group. Unless noted, the call rests on the fitted dose curve; in most records, active means well fitted curve in the direction sought with a large enough effect; inconclusive means small, poorly fitted or top-dose-only effect, or another doubt; inactive means no such curve, though single readings can be large; an effect the other way counts as inactive or inconclusive.

SMILES | HEK293 cAMP ctrl | Hsp90 Hop PPI | BRCT inh green | YjeE inh | TSHR agonist | BRCT inh red
CCOCCCn1c(C)nc2c(c1=O)c1nc3ccccc3nc1n2CCC1=CCCCC1 | 20µM* | -0.3% | -4.8% | i | ? | -3.0%
O=C1c2ccccc2N2C(=O)c3ccccc3C2N1Cc1ccco1 (configuration not stated) | 25.1µM* | -2.8% | 4.7% | i | ? | -0.9%
C=C[C@@]1(C)CC(=O)[C@@]2(O)[C@@]3(C)[C@@H](O)CCC(C)(C)[C@@H]3[C@H](OC(=O)CCN(C)C)[C@H](OC(C)=O)[C@@]2(C)O1 | 0.126µM* | ? | 1.0% | i | ? | -0.3%
O=C(c1csnn1)N1CCC2(CCCN(c3ccccn3)C2)CC1 | ? | -3.4% | -0.9% | i | ? | -1.0%
COCCn1c(=O)c(-c2cn(C)c3ccccc23)nc2cnc(Oc3ccc(OC)cc3)nc21 | ? | -4.8% | 6.3% | i | ? | -0.9%
CCOc1ccc(C2C=C(c3ccc(C)cc3)Nc3ncnn32)cc1 (configuration not stated) | 20µM* | 11.3% | 2.6% | i | ? | -2.4%
O=C(Nc1ccccc1Cl)N1CCN(c2ccc3nnc(-c4ccccc4)n3n2)CC1 | 3.4% | -1.6% | 5.1% | i | -0.9% | -2.8%
CCC(C(=O)N1CCN(c2cccc(Cl)c2)CC1)c1ccccc1 (configuration not stated) | 25.1µM* | 11.3% | -0.8% | i | ? | 1.3%
COc1ccc(C(C)=O)cc1COC(=O)c1cccc(N(C)C)c1 | ? | 8.6% | -3.6% | i | ? | -0.7%
COc1ccc(CCNc2oc(COc3ccc(Br)cc3)nc2C#N)cc1OC | ? | ? | 0.8% | i | ? | -1.0%
CC(C)C[C@@H](CC(=O)N[C@@H](CCC(=O)O)CC(=O)O)NC(=O)[C@@H]1CCCC[C@H]1NC(=O)C[C@@H](NC(=O)C[C@H](Cc1c[nH]c2ccccc12)NC(=O)[C@@H]1CNCC[C@H]1N)C(C)C | 13.2% | -3.9% | . | i | 4.3% | .
O=C(N/N=C1/C[C@@H](O)[C@@H](O)[C@@H]2[C@@H]3C(=O)N(C[C@@H]4CCCO4)C(=O)[C@H]3CC[C@H]12)OCc1ccccc1 | 3.3%[11.4 µM] | . | -0.7%[15.4 µM] | . | -3.5%[11.4 µM] | -0.2%[15.4 µM]
CCCN1C[C@@H](CSC)C[C@H]2c3cccc4[nH]cc(c34)C[C@@H]21 | 10.9% | -10.0% | -1.9% | i | -19.6% | -1.3%
COC(=O)C1=C(C)NC(C)=C(C(=O)OCCSc2ccccc2)[C@@H]1C | 35.7% | 39.8µM* | 1.4% | i | . | -0.1%
Cc1onc(-c2ccccc2Cl)c1C(=O)Nc1ccc(S(=O)(=O)N2CCCC2)cc1 | -3.1% | -8.5% | -1.0% | i | -23.9% | -1.9%
CCC(=O)Nc1cccc(-c2nc3ccccc3c(=O)o2)c1 | -7.9% | -1.5% | -1.0% | i | 4.8% | -11.3%
CC(C)[C@@H](CC(=O)N[C@@H]1CCNC[C@H]1C(=O)N[C@H](CC(=O)N[C@@H](CCC(=O)O)CC(=O)O)Cc1c[nH]c2ccccc12)NC(=O)C[C@H](CO)NC(=O)[C@@H]1CNCC[C@H]1N | 12.6% | 31.6µM* | . | i | 8.8% | .
O=C(CSc1n[nH]c(=O)n1C1CC1)Nc1cc(Cl)ccc1Oc1ccccc1 | 12.6µM* | -0.1% | 0.1% | i | ? | -1.3%
C=CCn1c(C)cc(C(=O)CSc2nnc(Cc3ccccc3)o2)c1C | ? | 0.5% | -0.6% | i | ? | 0.3%
CCN1C(C)=C(C(=O)OC)C(c2ccccc2)N2C(=O)[C@](O)(C(=O)OC)CC(C#N)=C12 (some centres not stated) | -5.1%[11.4 µM] | . | -0.3%[15.4 µM] | . | -2.5%[11.4 µM] | 1.3%[15.4 µM]
Cc1ccc(S(=O)(=O)N(CC(=O)O)c2cccc(Cl)c2)cc1 | 13.9% | . | -0.1% | . | 18.2% | 0.0%
CCN(CC)C(c1ccc(F)cc1)c1nnnn1C1CCCCC1 (configuration not stated) | 16.7% | -3.0% | 0.3% | i | 7.1% | -2.8%
COCC(C)n1c(C)cc(C(=O)COC(=O)c2c(C)nn(-c3ccccc3)c2C)c1C (configuration not stated) | ? | -6.3% | 1.3% | i | ? | -5.1%
O=c1[nH]c2[nH]c(=S)[nH]c(=S)c2[nH]1 | 6.8%[11.4 µM] | -1.6%[11 µM] | -1.7%[15.4 µM] | i | 0.6%[11.4 µM] | 0.3%[15.4 µM]
CN(C)C(=O)c1ccc(-c2nc(NCc3cccnc3)c3ccccc3n2)cc1 | 5.6% | -4.7% | 2.9% | i | 19.2% | 2.9%
SMILES | HEK293 cAMP ctrl | Hsp90 Hop PPI | BRCT inh green | YjeE inh | TSHR agonist | BRCT inh red
c1cncc(CNc2nc(-c3cccnc3)nc3ccccc23)c1 | -4.6% | -5.2% | 1.0% | i | 25.1µM* | -2.9%
Cc1nc2ccccc2c(=O)n1/N=C/c1c(O)ccc2oc3c(c12)CCCC3 | 15.8µM* | -10.2% | -0.3% | i | ? | 0.4%
CCCCN(CC)S(=O)(=O)c1cccc2cccnc12 | 20µM* | 15.9% | -0.4% | i | ? | 0.0%
c1ccc(-c2ccccn2)nc1 | -6.4% | 12.6µM* | -1.5% | i | 5.8% | 0.7%
Cc1ccc(Cn2c(-c3nonc3N)nc3ccccc32)cc1 | 31.6µM* | 2.7% | -1.1% | i | ? | -0.3%
COc1ccc(-c2cc(C(F)(F)F)n3nc(C)cc3n2)cc1 | 0.2% | ? | -0.7% | i | -8.5% | -1.1%
CCCCn1nc(NC(=O)c2cccs2)c2cc3cc(OC)ccc3nc21 | -4.9% | 20µM* | 1.6% | i | . | 0.7%
CCOc1ccc(-c2cc(C(=O)N/N=C/c3ccc(O)c(OC)c3)[nH]n2)cc1 | -11.7% | . | -2.7% | . | -7.5% | 1.0%
CCC(CC)C(=O)Nc1cccc(-c2nc3ccccc3o2)c1 | 27.5% | 5.1% | -0.3% | i | 6.31µM* | -0.7%
CCc1nc(SCC(=O)Nc2ccc3c(c2)OCCO3)c2oc3ccccc3c2n1 | 12.6% | -6.3% | -3.5% | i | . | 0.2%
COc1cccc(C(=O)Nc2cccc(-c3nc4ncccc4o3)c2C)c1 | 15.8µM* | -0.9% | 0.4% | i | ? | -0.2%
COc1ccccc1NC(=O)CSc1nnnn1-c1ccc2c(c1)OCO2 | 9.4% | -4.3% | -0.9% | i | 18.2% | -0.1%
Cn1cc(/C(Cc2ccccc2)=N\O)c2ccccc21 | 28.8% | -7.6% | 2.8% | i | 20µM* | -1.0%
CCc1nc(N2CCCCC2C)c2oc3ccccc3c2n1 (configuration not stated) | 20µM* | 16.1% | -1.6% | i | ? | 1.4%
CCOC(=O)c1ccccc1NC(=O)C1COc2ccccc2O1 (configuration not stated) | 25.1µM* | ? | -1.9% | i | ? | 0.5%
